Results taken from PubChem BioAssay AID434970 (Sanford-Burnham Center for Chemical Genomics, 2010).
Hit rate of the full screen: of about 11,000 compounds, about 310 (2.8%) were called active. Cut-off read from the data, not from the text of the source: active = activity change below about -85%; inactive = the rest. For the sample, actives were picked, then their nearest neighbours and some compounds at random.

What follows are compounds tested on intestinal alkaline phosphatase [Mus musculus] (assay: activators of mouse IAP, confirmation, biochemical, luminescence, single concentration (AID 434970)). Conditions: purified mouse IAP, CDP-Star luminescence, 30 min, at 10 µM; activation factor: measured here: IAP activation factor, stronger effect = higher value; activity change, negative = activation: stronger effect = lower value.

Row | SMILES | activation factor | activity change, negative = activation
1 | O=S(=O)(c1ccc2ccccc2c1)N1CCCOC1 | 1.17 | -16.5% (inactive)
2 | CCOc1ccc(NC(=O)CS(=O)CC(=O)NC2CCCc3ccccc32)cc1 (stereo not given) | 1 | -0.45% (inactive)
3 | Cc1ccc(S(=O)(=O)N2CCC(C(=O)Nc3ccc(C(C)C)cc3)CC2)cc1 | 3.49 | -249% (active)
4 | COC(=O)c1oc2ccc(Cl)cc2c1N | 0.915 | 8.55% (inactive)
5 | CCn1cc(CN2CCC(C(=O)Nc3cccc(-c4cccc(Cl)c4)c3)CC2)cn1 | 4.29 | -329% (active)
6 | CCCN1C2CCCC1CC(NC(=O)Nc1cccc(C(C)=O)c1)C2 (stereo not given) | 1.05 | -5.35% (inactive)
7 | CCCC1(C(=O)OCC)NC(c2cc(OC)c(OC)c(OC)c2)C2C(=O)N(CC)C(=O)C21 (stereo not given) | 0.957 | 4.35% (inactive)
8 | O=C(Nc1cccn(Cc2ccc(F)cc2)c1=O)NC1CCCCC1 | 0.962 | 3.75% (inactive)
9 | COc1ccc(Cl)cc1NC(=O)CN1CCC(n2nnc3ccccc32)CC1 | 0.96 | 4.05% (inactive)
10 | CCN(Cc1cc2ccccc2[nH]c1=O)S(=O)(=O)c1ccccc1 | 1.02 | -1.85% (inactive)
11 | NC(=O)C1CCN(c2ncnc3c(-c4ccccc4)nsc23)CC1 | 0.947 | 5.35% (inactive)
12 | COc1ccc(Cl)cc1NC(=O)C1CCCO1 (stereo not given) | 0.924 | 7.6% (inactive)
13 | C#CCOCCOCCOCCNc1nc(N2CCN(C(=O)CCCCCCCCCCNC(=O)[C@@H](CCSC)n3cc(CCO)nn3)CC2)nc(N2CCN(C(=O)CCCCCCCCCCNC(=O)[C@H](CCSC)n3cc(CCO)nn3)CC2)n1 | 1.78 | -77.9% (inactive)
14 | COc1ccc(NC(=S)Nc2cccc(S(=O)(=O)N3CCCCC3)c2)cc1 | 1.01 | -1.4% (inactive)
15 | Fc1cccc(NC(=S)NCc2ccccc2Cl)c1 | 1.27 | -27.2% (inactive)
16 | CCC(C)OC(=O)C1=C(C)NC2=C(C(=O)C(C(=O)OC)C(C)C2)C1c1ccc(N(C)C)cc1 (stereo not given) | 1.06 | -6.35% (inactive)
17 | O=C(NC1CCCC1)C(c1ccc(F)cc1)N(Cc1ccc(F)cc1)C(=O)c1ccn[nH]1 (stereo not given) | 2.05 | -105% (active)
18 | COc1cc(NC(=O)CCN2CCN(Cc3ccccc3)CC2)cc(OC)c1 | 0.978 | 2.15% (inactive)
19 | O=C(Nc1ccc(Cl)cc1)N[C@@H]1c2c(ccc3ccccc23)OC[C@@H]1CO | 4.85 | -385% (active)
20 | CCOC(=O)C1(CC)NC(c2ccco2)C2C(=O)N(c3ccc(C)cc3)C(=O)C21 (stereo not given) | 1.05 | -4.65% (inactive)
21 | Cc1n[nH]c(C)c1S(=O)(=O)N1CCCC(C(=O)N2CCc3ccccc32)C1 (stereo not given) | 0.946 | 5.45% (inactive)
22 | Cc1ccc(SCc2nc3ccccc3n2CC(=O)Nc2ccc(Cl)cc2)cc1 | 1.85 | -85.5% (active)
23 | O=C(Nc1cccc(-c2cccc(Cl)c2)c1)C1CCN(CC2CCOC2)CC1 (stereo not given) | 2.32 | -132% (active)
24 | CC[C@]12c3[nH]c4ccc(Cl)cc4c3CCN1C(=O)[C@@H](CC(=O)NCCC1=CCCCC1)C[C@@H]2C(=O)N1CCN(C(=O)c2ccco2)CC1 | 1.08 | -8.45% (inactive)
25 | CC(=O)c1c(C)[nH]c(C(=O)N2CCN(c3cc(Cl)ccc3C)CC2)c1C | 1.14 | -13.5% (inactive)
26 | Cc1cccc(NC(=O)CC2NC3CCCCC3NC2=O)c1 (stereo not given) | 0.974 | 2.55% (inactive)
27 | Cc1ccc(C)c(CN2CCC(CNC(=O)Nc3ccc(F)c(Cl)c3)CC2)c1 | 1.98 | -97.9% (active)

Row | SMILES | activation factor | activity change, negative = activation
28 | COc1ccc(C(c2nnnn2Cc2cccs2)N2CCN(c3ccc(F)cc3)CC2)cc1OC (stereo not given) | 0.985 | 1.5% (inactive)
29 | COc1ccc(CNC(=O)Cn2cnc3c(NCc4ccccc4)ncnc32)cc1 | 1.01 | -0.55% (inactive)
30 | FC(F)Oc1ccc(NC(=S)NC2CCCCCCC2)cc1 | 1.38 | -38% (inactive)
31 | COc1ccc(C2/C=C\CC(NS(=O)(=O)c3ccc(C)cc3)CC(=O)N2Cc2ccccc2F)cc1 (stereo not given) | 1.18 | -17.7% (inactive)
32 | CCN(CC)C(=O)[C@H]1C[C@H](CC(=O)NCCc2ccccn2)C(=O)N2CCc3c([nH]c4cc(-c5ccco5)ccc34)[C@]12C | 1.27 | -27% (inactive)
33 | NC(=O)CSCc1cccc(Br)c1 | 1.01 | -0.9% (inactive)
34 | CCOC(=O)C1=CN(Cc2ccc(Br)cc2)S(=O)(=O)NC1C (stereo not given) | 0.968 | 3.25% (inactive)
35 | CCC(C(=O)NCCC(C)C)n1ccc2cc(S(=O)(=O)N3CCCCC3)ccc21 (stereo not given) | 2.59 | -159% (active)
36 | CCc1ccc(NC(=O)Nc2ccc3c(c2)N(C)C(=O)CS3)cc1 | 2.14 | -114% (active)
37 | O=C(CN1N=C(C(F)(F)F)CC1(O)c1ccc([N+](=O)[O-])cc1)c1ccccc1 (stereo not given) | 1.07 | -7.45% (inactive)
38 | O=C(NCCN1CCN(Cc2ccccc2)CC1)Nc1cc(Cl)cc(Cl)c1 | 1.43 | -42.5% (inactive)
39 | O=C(Nc1nc2ccc(S(=O)(=O)N3CCCCC3)cc2s1)C1CCCO1 (stereo not given) | 0.96 | 4.05% (inactive)
40 | Cc1ccc(NC(=O)CCn2nc(C)cc2C)cc1 | 1.12 | -11.6% (inactive)
41 | CC1CCN(C(=O)c2ccc(NC(=O)C3CCCO3)cc2)CC1 (stereo not given) | 1.06 | -5.95% (inactive)
42 | CCOc1ccccc1N1CCN(S(=O)(=O)c2ccc3c4c(cccc24)C(=O)N3)CC1 | 0.442 | 55.8% (inactive)
43 | COc1ccc2cc(C[C@@H]3CC[C@@H](CO)O3)ccc2c1 | 1.04 | -4.15% (inactive)
44 | O=C(Nc1ccccc1)NC1CC2CCC(C1)N2Cc1nnnn1Cc1ccc2c(c1)OCO2 (stereo not given) | 2.23 | -123% (active)
45 | CCN(CC)S(=O)(=O)c1cccc(NC(=O)Nc2cccc(C(F)(F)F)c2)c1 | 4.57 | -357% (active)
46 | CC1(C)N=C(SCC(=O)Nc2ccccc2)C(c2ccc(Cl)cc2)=N1 | 0.943 | 5.75% (inactive)
47 | Cc1ccc(C(=O)NC(C)c2nc3ccccc3n2CC(=O)Nc2c(C)cc(C)cc2C)cc1 (stereo not given) | 1.1 | -10.2% (inactive)
48 | O=C(Nc1ccccc1)c1ccc(S(=O)(=O)N2CCOCC2)cc1 | 1.01 | -1.35% (inactive)
49 | Cc1cc(C)cc(NC(=O)C2CCN(S(=O)(=O)c3ccc4c(c3)NC(=O)C(C)S4)CC2)c1 (stereo not given) | 1.96 | -96% (active)
50 | CCc1cccc(CN2CCC(CNC(=O)Nc3ccc(Cl)cc3)CC2)c1 | 1.68 | -67.9% (inactive)
51 | COc1ccc(C2=NOC(Cn3nc(-c4ccccc4)cc3C(=O)NCc3cccc(C(F)(F)F)c3)C2)cc1 (stereo not given) | 1.83 | -83.5% (inactive)
52 | CC(=O)Nc1ccc(SCC(=O)OCC(=O)NC(=O)NCc2ccco2)cc1 | 0.893 | 10.7% (inactive)
53 | COc1ccc(NC(=O)Cc2ccccc2)cc1 | 0.897 | 10.3% (inactive)
54 | O=C(NCc1cccs1)C(NS(=O)(=O)c1cccc2nsnc12)c1ccccc1 (stereo not given) | 0.974 | 2.65% (inactive)

Row | SMILES | activation factor | activity change, negative = activation
55 | O=C(NCC1CCN(Cc2ccccc2Cl)CC1)Nc1cccc(Cl)c1 | 1.77 | -77.5% (inactive)
56 | Cc1ccc(C)c(CN2CCC(CNC(=O)Nc3ccc(Br)cc3F)CC2)c1 | 1.55 | -54.9% (inactive)
57 | Cc1cc(C)cc(C(=O)N(NC(=O)Nc2ccc(Cl)cc2)C(C)(C)C)c1 | 4.22 | -322% (active)
58 | COc1ccc(C2C(C(=O)N3CCN(c4ccccc4F)CC3)c3ccccc3C(=O)N2C)cc1 (stereo not given) | 1.09 | -9.15% (inactive)
59 | O=P(OC1CCS(=O)(=O)C1)(c1ccccc1)c1ccccc1 (stereo not given) | 0.921 | 7.85% (inactive)
60 | CC[C@H](C)[C@@H](C(=O)NCCCCCCCCCCC(=O)N1CCN(C(=O)OC(C)(C)C)CC1)n1cc(CCCCN=C(NC(=O)OC(C)(C)C)NC(=O)OC(C)(C)C)nn1 | 2.29 | -128% (active)
61 | CN(C(=O)C1CCOC1)c1nnc(-c2ccncc2)s1 (stereo not given) | 0.913 | 8.65% (inactive)
62 | O=C(Nc1ccc(Br)cc1)Nc1ccccc1Cl | 1.39 | -39.4% (inactive)
63 | O=C(NCc1ccncc1)c1nnc(Cc2c(F)cccc2Cl)o1 | 0.951 | 4.9% (inactive)
64 | CC(=O)Nc1cccc(NC(=O)Nc2ccc(C)c(Cl)c2)c1 | 1.9 | -89.6% (inactive)
65 | O=C1CN(c2ccccc2F)C(=O)CN1c1ccccc1F | 1.01 | -1.1% (inactive)
66 | Cc1cc(C)c2nc(C(F)(F)F)nc(NCCCN3CCCC3=O)c2c1 | 0.947 | 5.35% (inactive)
67 | Cc1nn(Cc2c(Cl)cccc2Cl)c(C)c1NC(=O)c1cn(-c2ccccc2)nc1-c1ccccc1 | 1.74 | -73.8% (active)
68 | CCOc1ccc(CN2CCC(n3nccc3NC(=O)CCCc3ccccc3)CC2)cc1 | 1.83 | -83% (inactive)
69 | O=C(Nc1cccc(-c2cccc(F)c2)c1)C1CCN(C2CCC2)CC1 | 2.55 | -155% (active)
70 | C[C@H](CO)N1C[C@H](C)[C@@H](CN(C)S(C)(=O)=O)Oc2ccc(NC(=O)Nc3ccc(C(F)(F)F)cc3)cc2C1=O | 1.83 | -83.2% (inactive)
71 | Cc1ccc(S(=O)(=O)NNC(=O)C2CCN(S(=O)(=O)c3ccc(C)cc3)CC2)cc1 | 0.962 | 3.85% (inactive)
72 | CCOc1ccccc1NC(=O)C1CCCN(C(=O)Nc2ccccc2)C1 (stereo not given) | 0.961 | 3.9% (inactive)
73 | N/C(COc1cccc(Cl)c1)=N\NS(=O)(=O)c1ccccc1 | 0.875 | 12.6% (inactive)
74 | COC(=O)c1ccc(NC(=O)Nc2cccc(F)c2)cc1 | 1.97 | -97.4% (active)
75 | Cc1ccc(C)c(N(C(=O)CCC(=O)Nc2cc(C)on2)C(C(=O)NC2CCCC2)c2ccco2)c1 (stereo not given) | 0.998 | 0.2% (inactive)
76 | COCCCNC(=O)C[C@H]1C[C@H](C(=O)N2CCCCC2)[C@@]2(CCc3ccccc3)c3[nH]c4ccc(Cl)cc4c3CCN2C1=O | 1.2 | -19.7% (inactive)
77 | O=C(COC(=O)c1cccnc1SCC(=O)NCc1ccccc1)NCc1ccccc1 | 0.985 | 1.5% (inactive)
78 | Cc1cc(Br)cc2c1NC(=O)C2(c1c(C)n(C)n(-c2ccccc2)c1=O)c1c(C)n(C)n(-c2ccccc2)c1=O | 1.02 | -2.5% (inactive)
79 | CCOC(=O)c1c(C)[nH]c(C(=O)COC(=O)C2CC(=O)N(Cc3ccccc3)C2)c1C (stereo not given) | 0.964 | 3.55% (inactive)
80 | Cc1ccccc1OCC(=O)OC(C)CN1CCN(C)CC1 (stereo not given) | 0.998 | 0.2% (inactive)
